# Screens as filed in PubChem BioAssay.
# D2 ag-1: human D2 receptor agonism in beta-arrestin assay | 0.084% of 360,000 active | P14416 | AID 624465 | activation, % (test concentration not listed) | DiscoveRx PathHunter D2 beta-arrestin, luminescence, 90 min; 100% = 57 uM dopamine signal; in the data active = activation above about 40%
# Target sequence (P14416 whole entry, looked up): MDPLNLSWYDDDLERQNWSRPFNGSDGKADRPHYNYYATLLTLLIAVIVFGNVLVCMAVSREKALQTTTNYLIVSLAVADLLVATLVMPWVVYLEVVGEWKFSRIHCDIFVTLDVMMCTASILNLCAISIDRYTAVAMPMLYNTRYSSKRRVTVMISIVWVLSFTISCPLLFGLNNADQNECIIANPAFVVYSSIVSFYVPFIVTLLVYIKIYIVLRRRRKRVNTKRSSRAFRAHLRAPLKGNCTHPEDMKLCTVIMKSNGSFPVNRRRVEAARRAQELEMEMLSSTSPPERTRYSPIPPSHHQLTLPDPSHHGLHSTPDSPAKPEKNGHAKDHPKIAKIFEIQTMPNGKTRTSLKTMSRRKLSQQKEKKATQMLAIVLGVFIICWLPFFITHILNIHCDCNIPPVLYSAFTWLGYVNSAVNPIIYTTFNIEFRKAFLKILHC
#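 Agonist mode: compounds alone added to overnight-plated D2 PathHunter cells for 90 min at 37 C, with 57 uM final dopamine (EC100) defining full response. Beta-arrestin recruitment detected by chemiluminescent reagent, read after 1 h at ambient temperature.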
# D2 antagonist: antagonists of human D2 dopamine receptor. 2% of 340,000 active. HEK293 TREx D2 cells, calcium flux, dopamine EC80. P14416. inhibition, % at 10 µM; in the data active = inhibition above about 30%; inactive = below that, where a call was filed; note: 0% is about no effect
#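 Overnight-induced (tetracycline, 30 C) HEK293 T-REx cells carrying force-coupled D2 receive a no-wash calcium dye, then compound, then EC80 dopamine at 180 s; signals are read kinetically throughout.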
# D2 PAM-1: D2 dopamine receptor (human) potentiation; HEK293 T-REx D2, calcium flux, EC20 dopamine potentiation; AID 485347; 0.34% of 340,000 active; P14416; potentiation, % at 10 µM;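 active = potentiation over 3 SD above the plate norm, cut at about 30% in these data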; note: 0% is about no effect
#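 Tetracycline-induced Hek293 Trex D2 cells, force-coupled to calcium, loaded with no-wash calcium dye. Compound added with 180 s kinetic read for agonism, then EC20 dopamine and a further 180 s read for potentiation.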
# D2 PAM-2: potentiates the human D2 dopamine receptor allosterically; P14416; DiscoveRx D2 beta-arrestin cells, luminescence, 90 min; 100% = 57 uM dopamine signal; potentiation, % (concentration not given with the values); 0.23% of 360,000 active; in the data active = potentiation above about 50%
#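 PathHunter beta-arrestin assay in DiscoveRx D2 cells. Compounds were added with an EC20 of dopamine (50 nM final) for 90 min at 37 deg C. Luminescence was read 1 h after detection reagent, with 57 uM dopamine as the EC100 control.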
# D2 ag-2: D2 dopamine receptor (human) agonism | P14416 | HEK293 T-REx D2 cells, calcium flux agonist mode | activation, % at 2 µM | 0.53% of 340,000 active | AID 485358;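 active = activation over 3 SD above normal in the single-dose calcium agonist read, cut at about 30% in these data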; note: 0% is about no effect
#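 Tetracycline-induced HEK293 Trex cells with D2 receptor force-coupled to calcium signaling, plated overnight at 30 C and loaded with no-wash calcium dye. Calcium flux read kinetically for 180 s after compound addition; responses flag agonists.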
# Starred values were filed as active, the others as inactive; ? = inconclusive; nt = not tested or not shown. Sampled rows, rich in hits. Any-hit rate of the full collection: about 2.4%.
SMILES,D2 ag-1,D2 antagonist,D2 PAM-1,D2 PAM-2,D2 ag-2
COCc1c(C(=O)NC2CCCCCC2)oc2ccccc12,?,10,-27,10,31*
CCC(=O)Oc1ccc(C(=O)Nc2c[nH]c(=O)[nH]c2=O)cc1,-2,35*,-2,8,2
CCOc1ccc(S(=O)(=O)N2CCC(N3CCN(Cc4ccc(F)cc4)C(=O)C3=O)CC2)cc1,nt,nt,0,nt,0
COc1ccc(NC(=O)NCCN2CCN(c3cccc(Cl)c3)CC2)cc1,2,36*,15,-10,0
O=C1NCCN1c1ncc([N+](=O)[O-])s1,4,54*,-10,15,59*
COC(=O)C(C)n1cnc2c(nnn2-c2ccccc2)c1=O (stereo not drawn),3,31*,7,-3,0
CCCCN1C(N)=NC[C@H]1Cc1ccc(O)cc1,-5,48*,-4,-9,0
Cc1cc2n(n1)CCCN2C(=O)Nc1cccc(C)c1C,nt,nt,2,nt,1
CCN(CC)C(=O)c1ccc(C)c(Br)c1,0,31*,-6,1,0
CCOC(=O)c1sc(=S)n(-c2ccc(C)cc2)c1SC,-5,48*,14,-7,1
O=C(CN1C(=O)C2(SCC(=O)N2c2cccc(Cl)c2)c2ccccc21)NCCc1ccccc1 (stereo not drawn),nt,nt,-12,nt,0
CCc1ccc(NC(=O)C2=CC(c3ccc4c(c3)OCO4)=NS(=O)(=O)N2C)cc1,nt,nt,-3,nt,1
Cc1cccc(CNC(=O)c2cccc(NC(=O)N3CCSc4ncccc43)c2)c1,nt,nt,6,nt,0
Cc1ccc(CCNC(=O)CCCc2nnc3n(C)c(=O)c4sccc4n23)cc1,nt,nt,-19,nt,-2
O=[N+]([O-])c1ccccc1NC1CCN(Cc2ccccc2)CC1,-5,39*,-25,-19,-1
Cc1ccc(C)c(NC(=O)COC(=O)c2cccc(S(=O)(=O)N3CCCC3)c2)c1,-3,nt,nt,-19,nt
C=CCNC(=O)CC(=O)N/N=C/c1ccc(C(=O)OC)cc1,1,33*,-2,-9,1
CC(C)(C)c1ccc(C(=O)NC2CCN(Cc3ccccc3)CC2)cc1,-3,54*,-21,-35,1
Cc1ccc(C(=O)CN(C(=O)c2ccc(Cl)cc2)N2C(=O)CCC2=O)cc1,-5,31*,-21,-49,-1
CCOC(=O)C(NC(=O)c1ccccc1)=C1C=C(C)OC(C)=C1,-1,12,30*,-3,0
COc1ccc(Cl)cc1NC(=O)CN(C)C(=O)c1ccc(C)s1,0,-1,3,-3,0
COc1cccc(C2C3=C(CC(C)(C)CC3=O)Nc3n[nH]c(C)c32)c1 (stereo not drawn),1,-8,31*,-10,11
CN(c1ccc(C(=O)Nc2ccc3c(c2)OCO3)cc1)S(C)(=O)=O,-4,0,-3,-13,0
Cc1oc(-c2ccccc2)cc1C(=O)NC1CCN(Cc2ccccc2)CC1,-12,69*,-10,-7,0
COC(=O)c1ccccc1NC(=O)CSc1nnc(-c2ccc(C)cc2)o1,nt,7,31*,nt,1
SMILES,D2 ag-1,D2 antagonist,D2 PAM-1,D2 PAM-2,D2 ag-2
CC(OC(=O)c1c2c(nc3ccccc13)/C(=C\c1ccc3c(c1)OCO3)CCC2)C(=O)Nc1ccc(S(N)(=O)=O)cc1 (stereo not drawn),9,8,7,6,100*
CCOC(=O)c1cnc2cc(C(F)(F)F)ccc2c1N1CCN(c2cccc(Cl)c2)CC1,nt,nt,2,nt,-1
CCCCOC(=O)/C(=C\c1ccc([N+](=O)[O-])o1)NC(=O)c1ccccc1,0,-14,36*,15,0
Cc1ccc(S(=O)(=O)N2[C@@H](c3cccc(Cl)c3)C(C(=O)OC(C)(C)C)=CC[C@H]2c2ccc(C(C)C)cc2)cc1,-3,nt,nt,-11,nt
Cc1ccc(NC(=O)CCNC(=O)Nc2ccccc2)cc1S(=O)(=O)N(C)C,-3,17,2,-5,0
CS(=O)(=O)N(CC(=O)Nc1cccc([N+](=O)[O-])c1)c1ccccc1F,-6,44*,5,-5,-1
COc1ccc(N(CC(=O)NCCSCc2ccc(C)cc2)S(=O)(=O)c2ccccc2)cc1,0,31*,7,-15,1
COc1ccc(C2=C(C(C)=O)Sc3nnc(-c4ccc(C)cc4)n3N2C(C)=O)cc1OC,nt,nt,12,nt,1
Cc1ccc[n+](CC(=O)N2CCCc3ccccc32)c1,3,31*,-16,-12,1
Cc1cc(/C(N)=N/OC(=O)c2ccc(Cl)cc2)no1,2,-7,-7,-4,-1
Cc1ccc(-c2ccc(CCC(=O)O)n2NC(N)=S)cc1,0,-8,4,-20,2
CCN(C(=O)CSc1nc2ccc(O)cc2c(=O)n1-c1ccc(OC)c(OC)c1)C1CCS(=O)(=O)C1 (stereo not drawn),-1,43*,9,-70,-1
CCOc1ccc(-c2cc(C(=O)NCCc3ccccc3)c3c(-c4ccc(C)cc4)[nH]nc3n2)cc1,nt,nt,11,nt,-2
COC(=O)c1ccc(CN2CCC(CO)(Cc3cccc(OC)c3)CC2)cc1,0,37*,-12,-15,-1
CCc1ccccc1NC(=O)Nc1nnc(N(CC)c2ccccc2)s1,nt,nt,1,nt,nt
Cc1ccc(OCCCCn2cnc3ccccc32)c(C)c1,1,12,2,-14,0
COc1ccc(NC(=O)c2ccc(CNS(=O)(=O)c3ccc4c(c3)C(C)(C)C(=O)N4C)cc2)cc1,nt,nt,-17,nt,-1
Cc1c(NC(=O)COC(=O)Cc2ccc(Br)cc2)c(=O)n(-c2ccccc2)n1C,-1,-9,7,-14,0
Nc1cc(N)nc(SCc2ccccc2)n1,0,-14,-11,0,0
CC(C)NC(=O)COc1coc(CN2CCN(Cc3ccccc3)CC2)cc1=O,1,-4,1,-2,2
COc1ccc(-c2cc(C(C)=O)c(C)n2CCC(=O)Nc2ccc(C(F)(F)F)cc2)cc1,nt,nt,-4,nt,0
CCN1CCN(c2c(S(=O)(=O)c3ccc(C)c(C)c3)cnc3ccc(F)cc23)CC1,-5,37*,-21,-12,-1
CNCCC=C1c2ccccc2C=Cc2ccccc21,-8,nt,nt,-34,nt
Cc1oc(-c2cccc(C(F)(F)F)c2)nc1CN1CCC[C@H]1CO,0,70*,-28,-13,-1
Cc1ccc(OCCCCN2CCc3ccccc3C2)cc1,8,73*,-12,-26,0
COC1CCCN(C(=O)c2ccc3oc(Cc4ccc(Cl)cc4)nc3c2)C1 (stereo not drawn),-1,31*,-9,7,-1
Fc1ccc(CNc2nc3c(-c4ccc(F)cc4)nnn3c3ccccc23)cc1,nt,nt,3,nt,0
